The sample as a whole holds a higher share of hits than the screen did.
Pf Dd2 growth: qHTS Primary assay for Inhibitors of Plasmodium falciparum Dd2 growth in vitro. P. falciparum Dd2 growth, SYBR Green, 72 h. Potency, µM (series often up to 28.9 µM), most hits filed as inhibitors. 4.3% of 120,000 active. AID 1347417, 2020; active = well fitted inhibition curve with a large enough effect; note: nearly all actives have a fitted effect of over 65% in size
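Readout: SYBR Green fluorescence, 485 nm excitation, 535 nm emission, after ~16 h lysis at 37C. Before that, Dd2-infected red cells (2.5% hematocrit) grew 72 h with compound, 29 uM top final concentration.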
Each line names hits and unclear results; the compound was inactive in the other large screens.

C[C@H]1[C@@H]2[C@@H](O)C([C@H](C)C(=O)NCc3ccc(F)cc3)CC[C@@]2(C)CC[C@@H]1NC(=O)c1cnccn1 (some centres not stated)	Pf Dd2 growth 8.9µM
CC(C)OCCCN1C(=O)c2[nH]nc(-c3ccccc3O)c2C1c1cccc(OCc2ccccc2)c1 (configuration not stated)	Pf Dd2 growth 5.6µM
O=c1[nH]c(N2CCOCC2)nc2c1CCN(Cc1cccc(Br)c1)CC2	none
COc1cc2c(C(=O)N3CCN(c4ccc(F)cc4)CC3)cn(CC(C)C)c(=O)c2cc1OC	Pf Dd2 growth 10µM
O=C(NCc1ccccc1)N1Cc2[nH]cnc2C[C@H]1c1nc(-c2ccc3c(c2)OCO3)no1	none
COc1ccc(Cl)c2sc(NC(=O)c3ccc(S(=O)(=O)N4CCCC4)cc3)nc12	none
COc1ccc(C(=O)N[C@@H]2CCC[C@@H]2C(=O)Nc2cc(F)ccc2C)cn1	none
CN(C)c1ccc(C(=O)Nc2ccc(-c3nc4ccccc4o3)cc2)cc1	none
COc1ccc(NC(=O)c2cc(S(=O)(=O)N3CCCC3)ccc2OC)cc1	none
CC(C)Cc1nn2c(=O)cc(COC(=O)c3ccc(NC(=O)c4cccs4)cc3)nc2s1	none
Cc1ccc(C(=O)NCc2nnc3c(-c4nc(C5CC5)no4)cccn23)cc1C	none
Cn1cc(-c2ccccc2)cc1C(=O)O	none
O=C(c1ccc(F)cc1)N1CCC(Cc2nncn2-c2ccccc2)CC1	none
Cc1ccccc1C(=O)NCc1nnc2c(-c3nc(C(C)C)no3)cccn12	none
COCc1cc(C)nc2sc(C(=O)Nc3ccc(OC(F)(F)F)cc3)c(N)c12	Pf Dd2 growth 3.98µM
COc1ccc(C)cc1NC(=O)N1CCC(CN2CCC(C)CC2)CC1	none
COc1ccc(C(=O)N[C@@H]2CCC[C@@H]2C(=O)N2CCN(c3cc(C)ccc3C)CC2)cc1	Pf Dd2 growth 5.01µM
Cc1c(CN2CCCC(CNC(=O)c3cccc4ccccc34)C2)[nH]c2ccccc12 (configuration not stated)	Pf Dd2 growth 11µM
CN(C)S(=O)(=O)CCCN1CCC2(CC1)NC(=O)CC2C(=O)O (configuration not stated)	none
CC1CCN(C(=O)CSc2nc3c([nH]c4ccccc43)c(=O)n2-c2ccccc2)CC1	none
O=S(=O)(c1cccnc1)N1CCc2onc(-c3cccc4ccccc34)c2C1	none
CCOC(=O)N1CCc2c(sc3c2c(=O)n(-c2ccc(Cl)cc2)c(=O)n3Cc2cccc(C)c2)C1	none
CCOC(=O)c1c(NC(=O)CSc2cn(CCNC(=O)c3ccc(OCC)cc3)c3ccccc23)sc2c1CCC2	none
O=C(NC1CCCC1)c1c(OCC2CC2)cc(=O)n2c1CCOCC2	none
COc1ccc(OC)c2nc(-c3cccc(Cl)c3)c(CN3CCC(O)CC3)cc12	none
Cc1ccc(Cc2ccccc2C(=O)N2CCC3(CC2)CNC(=O)C3)cc1F	none
CC(C)C[C@@H]1N[C@H](C(=O)NC2CCC2)Cc2cn(CC3CC3)c3cccc1c23	Pf Dd2 growth 14.1µM
CN(C)c1ccc(CNC(=O)C2CCN(c3nc4ccccc4[nH]3)CC2)cc1	none
Cc1noc(C)c1S(=O)(=O)N1CCOC[C@H](Oc2ccc(C(F)(F)F)cc2)C1	none
O=C(Nc1ccc(C2(C(=O)NCc3ccc(F)cc3)CCCCC2)cc1)C1CC1	none
CC(=O)N1CCC2(C1)C(=O)N(CCc1ccccc1)c1ccccc12 (configuration not stated)	none
Cc1cccc(C)c1CN1CC2(COCC1=O)CN(c1ccc(C(F)(F)F)cn1)C2	none
Clc1ccccc1CNc1nc2ccccc2c2nc(-c3ccccc3)nn12	none
Cc1cccc(CC(=O)N2CCC[C@H]2c2nc(-c3ccccc3)no2)c1	none
Cc1[nH]c2ccccc2c1SCCNC(=O)c1ccc(F)cc1	none
Cc1ccc(S(=O)(=O)N2C3CCCC2CC(=O)C3)cc1	none
CCNC(=O)N1CCC2(CC1)CC(N(C)Cc1ccccc1)CCO2 (configuration not stated)	none
CCOc1ccc(C2NC(=O)N(CC(=O)NC3CCCC3)C3=C2C(=O)OC3)cc1 (configuration not stated)	none
COC1CCOC2(CCN(C(=O)COc3ccccc3)CC2)C1 (configuration not stated)	none
CCC(C)NC(=O)CN1C(=O)C(c2ccccc2)=NC1(C)C (configuration not stated)	none
O=C1NCCCCCCN(C(=O)Nc2ccccc2F)[C@H]2CCC[C@@H]12	none
CSCC[C@@H]1NC(=O)c2cc(NC(=O)CCc3ccc4c(c3)CCO4)ccc2NC1=O	none
Cc1cccc(C(=O)N2CCCCCCNC(=O)[C@@H]3CCCC[C@@H]32)c1	none
O=C(c1ccc(F)cc1)N1CCC(OC2CCN(Cc3ccccc3)CC2)CC1	Pf Dd2 growth 11.2µM
CCOc1cc(-c2c(-c3ccccc3)ncn2CCNC(C)=O)ccc1OC	none
COCCCNC(=O)c1nc2nc(-c3ccccc3)c(Cl)cc2n1C	none
O=C([C@@H]1C[C@H](Oc2cccnc2)CN1C(=O)COc1ccc(F)cc1)N1CCCC1	none
COc1ccc(C2Cn3nnc(-c4nc(C(C)(C)C)no4)c3CO2)cc1 (configuration not stated)	none
CC1=C[C@@H](CC#N)[C@H](C(C)C)C[C@H]1CC(=O)N1CCC(C)CC1	none
COc1cc2c(cc1OC)C(C[C@H]1CN(C(=O)Nc3ccc(F)cc3)CC[C@H]1CC(=O)O)=NCC2	none
O=C(NC1CCC(O)CC1)c1ccc(-c2ncc3cnc(-c4ccccc4)cn23)cc1 (configuration not stated)	none
O=C(NC1CCN(c2cc(-c3cccs3)[nH]n2)C1)c1cc2ccccc2[nH]1 (configuration not stated)	Pf Dd2 growth 14µM
CCOC(=O)N1CCc2c(sc(NCc3cccc(F)c3)c2C(=O)Nc2ccc(OC)cc2)C1	Pf Dd2 growth 7.9µM
CC(C)(C)c1ccc(-c2cc(C[C@H]3CNCC[C@H]3CC(=O)N3CCC(n4c(=O)[nH]c5ccccc54)CC3)no2)cc1	Pf Dd2 growth 6.31µM
Cc1ccccc1C(=O)Nc1nnc(S(=O)(=O)N(C)Cc2ccccc2)s1	none
COC[C@@H]1CN(C(=O)c2ncoc2-c2cccc(C)c2)C[C@H]1C(N)=O	none
Cc1ccc(-n2c(C3CCN(C(=O)c4cc(F)ccc4Cl)CC3)n[nH]c2=O)cc1	none
FC(F)(F)c1ccc2nc([C@H]3CCN(C4CCCCC4)C3)[nH]c2c1	Pf Dd2 growth 7.94µM
O=C(C1CC1)N1CCCN(C(=O)C2(c3ccccc3)CC2)c2ccccc21	none
CN(Cc1cccnc1)c1nc2c(c(=O)[nH]1)CCN(Cc1ccccc1C#N)CC2	none
Cn1nccc1C(=O)N1CCCN(S(C)(=O)=O)c2ccccc21	none
NC(=O)C1(C(=O)N2CCc3cc(S(=O)(=O)Nc4cccnc4)ccc3C2)CC1	none
FC(F)(F)c1cccc(N2CCN(Cc3nnc(-c4ccccc4)o3)CC2)c1	none
O=C(NC1CCN(c2ccc(F)cc2)C1=O)c1ccccc1Cl (configuration not stated)	none
CC1=C[C@@H](CNC(=O)C(C)(C)C)[C@H](C(C)C)C[C@H]1Cc1nnc(-c2ccccc2F)o1	none
CCOC(=O)c1ccc(NC(=O)c2c(NCc3cc(OC)c(OC)cc3OC)sc3c2CCCC3)cc1	Pf Dd2 growth 13µM
CC(=O)NC1(C)CCN(Cc2ccc(-c3ccccc3OCc3ccccc3)cc2)C1 (configuration not stated)	Pf Dd2 growth 13µM

Compound activity from PubChem BioAssay.
